DAT uptake mod: changed human dopamine transporter uptake under cocaine IC80. Q01959. LLC-PK1 hDAT cells, [14C]-dopamine uptake with cocaine IC80; actives deviate in either direction. B-score at 10 µM. 110,000 compounds, 1.3% hits;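 active = Z score or B-score, a plate-position-corrected score, falls beyond the plate's 99.7% confidence bounds, in either direction; inactive = both scores lie inside the 99.7% bounds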
D1 allo mod: allosteric modulators of human D1 dopamine receptor. P21728. HEK293 D1, CRE-luciferase, dopamine EC30 potentiation; actives deviate in either direction. B-score at 10 µM. 58,000 compounds, 5.9% hits;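 active = luminescence count or its row- and column-corrected plate score outside the 99.7% band of the plate's sample wells, on either side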
Target sequence (P21728 whole entry, looked up): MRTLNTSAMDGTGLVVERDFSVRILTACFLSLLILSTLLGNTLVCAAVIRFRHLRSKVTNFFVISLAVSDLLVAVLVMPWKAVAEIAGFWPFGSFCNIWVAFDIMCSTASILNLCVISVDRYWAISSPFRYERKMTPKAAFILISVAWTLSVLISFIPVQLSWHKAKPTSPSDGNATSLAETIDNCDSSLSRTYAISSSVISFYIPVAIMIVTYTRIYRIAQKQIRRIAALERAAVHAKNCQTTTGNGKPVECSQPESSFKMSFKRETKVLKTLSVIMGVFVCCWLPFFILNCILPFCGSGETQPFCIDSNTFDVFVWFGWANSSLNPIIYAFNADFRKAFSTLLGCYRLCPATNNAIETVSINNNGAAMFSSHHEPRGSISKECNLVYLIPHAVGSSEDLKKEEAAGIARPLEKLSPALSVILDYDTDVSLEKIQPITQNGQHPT
BAP1 block: human BAP1 deubiquitinase inhibition | Q92560 | recombinant BAP1, Ub-AMC hydrolysis fluorescence kinetic; stronger effect = lower value | calls only at 20 µM | 72,000 compounds, 0.48% hits;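 active = activity remaining at or below 50% of control, provided the compound also passes the data quality filters; inactive = the rest, including low values that fail the filters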
BAP1 inh confirm: BAP1 (human) enzyme inhibition, confirmed; shares compounds with BAP1 block; purified BAP1, Ub-ethyl ester hydrolysis, HPLC; stronger effect = lower value; % of control activity, % at 20 µM; 310 compounds, 8% hits;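 active = percent of control activity at or below 60%; inconclusive = HPLC trace unusable from injection failure or solvent front hiding peaks; inactive = the rest, plus ubiquitin peak ratio over a set limit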
Of the large screens only hits and unclear results are named; the others gave an inactive call (follow-up assays come after a bar, where shown). The entries come from a sample that favours hits as a whole.

Cc1cc(C)c2[nH]c(=O)c(CN(CC3CCCO3)C(=O)c3cnccn3)cc2c1 (centres undefined)	DAT uptake mod 2.53 (not shown: BAP1 block)
Cc1ccc2oc(-c3ccccc3)nc2c1	none (no result: D1 allo mod, BAP1 block)
CCn1c(SCC(=O)Nc2nc3c(s2)CCCC3)nnc1-c1ccccc1	DAT uptake mod 3.68
CCCOC(=O)C1=C(C)NC2=C(C(=O)CCC2)C1c1cccc(OC)c1OC (centres undefined)	BAP1 block active | BAP1 inh confirm 34
CCn1c(SCCC(=O)O)nnc1-c1cccnc1	none (no result: D1 allo mod)
Cc1ccc(C)c(NC2=NC3(CCCCC3)N=C(N)N2)c1	D1 allo mod -6
Cc1ccc(Cc2c(C)nc3nc(SCC(=O)NCc4ccco4)nn3c2C)cc1	none (no result: BAP1 block)
O=S(=O)(c1cccs1)N1CN(Cc2ccc(F)cc2)c2nc3ccccc3nc21	none (no result: D1 allo mod, BAP1 block)
Cc1ccccc1Nc1nc(N)nc(CSc2nnc(-c3ccccc3)n2C)n1	none (no result: D1 allo mod, BAP1 block)
CCOC(=O)c1c(NC(=O)c2nn(CC)cc2Br)c(C#N)nn1-c1ccccc1	BAP1 block active | BAP1 inh confirm inactive
O=C(CSc1nnc2sc3ccccc3n12)Nc1ccccc1Cl	none (no result: DAT uptake mod, D1 allo mod)
Cc1ccc(-c2cc(C(F)(F)F)n3ncc(C(=O)NCc4ccco4)c3n2)cc1	BAP1 block active | BAP1 inh confirm inconclusive
COc1ccc(N2CCN(C(=O)CCNS(=O)(=O)c3ccc4c(c3)CCC(=O)N4)CC2)cc1	none (not shown: BAP1 block)
CCc1nc(SCC(=O)c2cc(C)ccc2C)n[nH]1	none
COc1ccc(NC(=O)c2cc3ccccc3oc2=Nc2ccccc2Cl)cc1	none (no result: DAT uptake mod, D1 allo mod)
CCc1ccc(NC(=O)c2cc(C)on2)cc1	D1 allo mod -3.1
CCOC(=O)C1CCN(S(=O)(=O)c2ccc3c4c(cccc24)C(=O)N3)CC1	BAP1 block active | BAP1 inh confirm inactive
Cc1ccc(OCC(=O)c2cc(C)c(O)cc2O)cc1	none (no result: DAT uptake mod, D1 allo mod)
CCOC(=O)N1CCC(N2Cc3cccc(C(=O)NCc4ccc5c(c4)OCO5)c3C2=O)CC1	none (no result: DAT uptake mod)
Cc1ccc2cc3c(N)c(C(=O)N4CCOCC4)sc3nc2c1	none (no result: DAT uptake mod)
CCn1cc(C(=O)NCc2ccc3c(c2)OCO3)c(=O)c2ccc(C)nc21	D1 allo mod 4.3 (no result: DAT uptake mod)
Cc1ccc2c(SCC(=O)NCc3ccco3)nc(-c3ccc(F)cc3)nc2c1	BAP1 block active | BAP1 inh confirm inactive
CCn1c2ccccc2c2cc(NC(=O)CSc3nnc(-c4ccccc4OC)n3N)ccc21	DAT uptake mod 2.8
COc1ccc(C(=O)Nc2cccc(-c3nc4ncccc4o3)c2C)cc1Cl	none (no result: DAT uptake mod, D1 allo mod)
Cc1ccccc1OCC(=O)Nc1ccc(OC(C)C)cc1	none (no result: DAT uptake mod, D1 allo mod)
Cc1cccc(C)c1NC(=O)c1ccccc1NC(=O)c1ccccc1	none (no result: DAT uptake mod, D1 allo mod)
O=C(c1nn2c(c1Br)NC(c1ccco1)CC2C(F)(F)F)N1CCN(Cc2ccccc2)CC1 (centres undefined)	none (no result: DAT uptake mod, D1 allo mod)
Cn1c(=O)[nH]c(=O)c2c1nc(N1CCCCCC1)n2Cc1ccccc1	none (no result: DAT uptake mod, D1 allo mod)
Cc1ccc(NS(=O)(=O)c2cc(C(=O)O)ccc2Br)cc1	none (no result: DAT uptake mod, D1 allo mod)
COc1ccc(OC)c(C2=NOC(C(=O)N3CCN(c4ccccc4)CC3)C2)c1 (centres undefined)	none (no result: D1 allo mod, BAP1 block)
COc1ccc(Oc2c(C)oc3c(CN(C)C)c(O)ccc3c2=O)cc1	none (not shown: D1 allo mod, BAP1 block)
Cc1ccc(Cn2ncc3c(N4CCN(c5ccccc5C)CC4)ncnc32)cc1	BAP1 block active | BAP1 inh confirm inactive
CCOc1ccccc1C(=O)Nc1ccccn1	none (no result: DAT uptake mod, D1 allo mod)
CC(=O)N1CCN(c2ccccc2NC(=O)COc2cc(C)ccc2C(C)C)CC1	D1 allo mod -5.3, BAP1 block active | BAP1 inh confirm inconclusive
CC1CCc2cc(F)ccc2N1C(=O)Nc1cccc(Cl)c1 (centres undefined)	none (no result: DAT uptake mod, D1 allo mod)
O=C(Oc1ccc(OC(=O)c2ccc3c(c2)C(=O)N(c2ccccn2)C3=O)cc1)c1ccc2c(c1)C(=O)N(c1ccccn1)C2=O	none (no result: DAT uptake mod, D1 allo mod)
N#Cc1c(NC(=O)CSc2nnnn2C2CCCCC2)sc2c1CCCC2	BAP1 block active | BAP1 inh confirm inactive
CCOC(=O)N1CCC(Nc2ncnc3c2cnn3-c2ccc(C)cc2C)CC1	D1 allo mod -3.7
CCc1ccc(-c2csc(NC(=O)c3ccc(S(=O)(=O)N4CCCCC4)cc3)n2)cc1	none (no result: DAT uptake mod, D1 allo mod)
COc1cc(NS(=O)(=O)c2ccc(NC(=O)c3ccc(OC)c(OC)c3)cc2)ncn1	none (no result: DAT uptake mod, D1 allo mod)
COc1ccc(-c2cc(C(F)(F)F)n3nc(C(=O)NCc4ccco4)cc3n2)cc1	BAP1 block active | BAP1 inh confirm inactive
O=c1cc(-c2cccc([N+](=O)[O-])c2)c2ccc(OCc3ccc(F)cc3)cc2o1	none (no result: DAT uptake mod, D1 allo mod)
CC1=CC(C)(C)Nc2ccc(OC(=O)C(C)(C)C)cc21	none (no result: DAT uptake mod, D1 allo mod)
O=c1oc2ccc(Br)cc2cc1-c1nc2sc3c(c2c(=O)[nH]1)CCCC3	none (no result: DAT uptake mod, D1 allo mod)
Cc1nc(Nc2cccc(C(F)(F)F)c2)nc2c1C(=O)CC(C)C2 (centres undefined)	BAP1 block active | BAP1 inh confirm inactive

Bioassay records (PubChem BioAssay)
